Test results from ChEMBL document CHEMBL1157539, “Thousands of chemical starting points for antimalarial lead identification” (Nature, 2010).

Key:
Type in all cases: functional
[1] = tested on: Plasmodium falciparum; assay: GSK_TCMDC: Inhibition of Plasmodium falciparum 3D7 in whole red blood cells, using parasite LDH activity as an index of growth. Test compounds present at 2uM
[2] = tested on: Plasmodium falciparum; assay: GSK_TCMDC: Inhibition of Plasmodium falciparum Dd2 in whole red blood cells, using parasite LDH activity as an index of growth. Test compounds present at 2uM
[3] = tested on: HepG2; assay: GSK_TCMDC: Percent inhibition of human HepG2 cell line. Test compounds present at 10uM.

SMILES | Inhibition [1] [%] | Inhibition [2] [%] | Inhibition [3] [%]
Fc1cccc(Nc2nc(NCc3ccc(OCc4ccccc4)cc3)nc(Nc3cccc(F)c3)n2)c1 | 84 | 14 | 5
FC(F)(F)c1ccc2c(C=Cc3ccncc3)c[nH]c2c1 | 98 | 76 | 0
Cl.N=C(N)Nc1ccc(NC(=O)Nc2ccc(NC(=N)N)cc2)cc1 | 85 | 74 | 0
CCc1cn(C)c2c(N3CCCC3=O)cc(C(=O)N[C@@H](Cc3ccccc3)[C@H](O)CNC(C)(C)c3cccc(C(F)(F)F)c3)cc12 | 97 | 97 | 22
CCN(C)CCCn1c(N(C)C)nc2cc(-n3cnc4cc(-c5ccc(Cl)cc5)sc4c3=O)ccc21.O=C(O)C(F)(F)F | 80 | 12 | 83
COc1ccc2nc(C)cc(NCc3cccc4ccccc34)c2c1.Cl | 100 | 72 | 28
COc1ccc(CN2CCC(NCc3ccc(C(F)(F)F)cc3)CC2)cc1.O=C(O)C(F)(F)F | 97 | 0 | 37
CC1CN(c2ccnc3ccc(Sc4ccc(Oc5ccccc5)cc4)cc23)CC(C)N1.Cl (stereo unspecified) | 100 | 99 | 33
CC1(C)N=C(N)N=C(N)N1c1ccc([N+](=O)[O-])cc1.Cl | 93 | 1 | 3
Cn1nc(-c2ccc(S(=O)(=O)N3CCC(CCN4CCC(c5c[nH]c6ccccc56)CC4)CC3)s2)cc1C(F)(F)F | 94 | 22 | 40
Cc1cc(N[C@@H](CC(C)C)C(=O)NCCc2ccccc2)nc(Nc2ccccc2)n1.O=C(O)C(F)(F)F | 100 | 38 | 1
O=C(Nc1ccc(-c2ccc(-c3nc4ccccc4[nH]3)s2)cc1)c1ccncc1 | 94 | 95 | 21
Cc1nc(C(=O)N2CCCC[C@H]2CNC(=O)c2ccc(-c3ccc(N4CCCC4=O)cc3C)cc2)c(-c2ccc(F)cc2)s1 | 98 | 94 | 6
COc1ccc(Nc2nc(N/N=C/c3cc(Br)ccc3O)nc(Nc3ccc([N+](=O)[O-])cc3)n2)cc1 | 97 | 37 | 27
Br.CC1(C)NC(N)=NC(=N)N1OCCCOc1ccc([N+](=O)[O-])cc1 | 94 | 80 | 68
O=C(Cc1cccc(Cl)c1)Nc1ccc(N2CCC(NCc3ccc4ncccc4c3)CC2)cc1 | 81 | 8 | 10
O=c1nc2[nH]c3ccccc3n2c(=O)[nH]1 | 95 | 0 | 21
COc1cc2ccccc2cc1CCNCCCCNCCc1cc2ccccc2cc1OC.CS(=O)(=O)O | 99 | 38 | 100
O=C(O)C(F)(F)F.O=S(=O)(NCCN1CCCC1)c1ccc(-c2ccc(CNCc3ccc(F)cc3)cc2)cc1 | 94 | 44 | 42
CN(C)CCCNCc1cn(S(=O)(=O)c2ccccc2Cl)c2ccccc12.Cl | 92 | 71 | 20
O=C(Nc1cccc(OCCN2CCCC2)c1)Nc1ccc(Cl)c(Cl)c1.O=C(O)C(F)(F)F | 98 | 22 | 3

SMILES | Inhibition [1] [%] | Inhibition [2] [%] | Inhibition [3] [%]
COc1ccc(CC(Cc2ccc(OC)cc2)NCC(O)c2cccc(Cl)c2)cc1 (stereo unspecified) | 100 | 98 | 11
CN1CCN(c2cccc(NC(=O)c3ccc(-c4ccc(C#N)cc4)cc3)c2)CC1 | 84 | 7 | 31
CCN(CC)CCCN(C(=O)Nc1ccc(C#N)cc1)c1nc(-c2ccc(F)cc2)cs1 | 99 | 68 | 36
CCOc1ccccc1NC(=O)C(Sc1nc(C)cc(C)c1C#N)c1ccccc1 (stereo unspecified) | 99 | 98 | 0
Cc1cc(NC(=O)Nc2cccc(N(C)C)c2)c2ccccc2n1 | 97 | 95 | 0
COc1ccc(CNCc2ccc(F)cc2)cc1-c1ccc(S(=O)(=O)NCCN2CCCC2)s1.O=C(O)C(F)(F)F | 100 | 65 | 61
Br.C=CCc1cccc(OC)c1OCCCON1C(=N)N=C(N)NC1(C)C | 94 | 95 | 58
O=C(NCc1ccccc1)Nc1ccc(-c2cccc(-c3nc4cc(C(F)(F)F)ccc4[nH]3)c2)cc1 | 97 | 23 | 56
Br.Fc1ccc(C2N=C(SCCSC3=NC(c4ccc(F)cc4)C(c4ccc(F)cc4)N3)NC2c2ccc(F)cc2)cc1 (stereo unspecified) | 99 | 69 | 18
N#Cc1ccc(N(CCOC(=O)c2ccccc2)Cc2ccccc2C(F)(F)F)cc1C(F)(F)F | 92 | 67 | 6
Cc1cc(NCCc2ccccc2)nc(NC(=N)Nc2ccccc2Cl)n1 | 100 | 7 | 20
CCNc1cc(C(=O)N[C@@H](Cc2ccccc2Cl)[C@H](O)CNC2CCCCC2)cc(N2CCCCS2(=O)=O)c1.Cl | 99 | 97 | 6
CC(C)N1CCC(NC(=O)N2CCCN(c3ncnc4cc(-c5ccc(Cl)cc5)sc34)CC2)CC1.O=C(O)C(F)(F)F | 81 | 7 | 6
CC(=O)O.C[C@H](NC(=O)[C@H](Cc1ccccc1)NC(=O)OC(C)(C)C)C(=O)N[C@@H](CC1CCCCC1)C(O)CN (stereo partly specified) | 96 | 64 | 0
COc1cc(C(=O)NCCCN2CCN(c3cccc(Cl)c3)CC2)ccc1-c1nc2cc(Cl)c(F)cc2[nH]1 | 100 | 81 | 15
Cc1c(C2CCN(CCCCNC(=O)c3ccc(-c4ccc(C#N)cc4)cc3)CC2)c2ccccc2n1CCO | 96 | 99 | 28
CCCCN1C(=O)C2CC(=O)CC(C3CCCCC3)C2C1=O (stereo unspecified) | 97 | 1 | 0
O=C(Nc1ccc2c(c1)OCO2)NC1CCN(c2ccnc(NCc3ccc(F)cc3)n2)CC1 | 88 | 15 | 33
CCc1c(C)nc(-n2nc(C)cc2NC(=O)CC(c2ccccc2)c2ccccc2)[nH]c1=O | 97 | 98 | 41
Cl.N=C(NCCCc1ccccc1)c1cccc(C(=N)NCCCc2ccccc2)n1 | 98 | 0 | 44
O=C(Nc1cccc(-c2ccc(-c3nc4cc(F)ccc4[nH]3)cc2)c1)Nc1ccc(Cl)c(Cl)c1 | 100 | 49 | 79

SMILES | Inhibition [1] [%] | Inhibition [2] [%] | Inhibition [3] [%]
CN1CCN(CCCN(C(=O)Nc2cc(C(F)(F)F)cc(C(F)(F)F)c2)c2ccccc2Cc2ccccc2)CC1 | 89 | 92 | 35
CCOCCCn1c(=N)c(C(=O)NCc2ccc(OC)cc2)cc2c(=O)n3cccc(C)c3nc21 | 99 | 46 | 24
COc1cccc2c(NN=Cc3ccccc3F)ccnc12 | 96 | 37 | 6
COc1ccc(Nc2nc(=Nc3ccccc3)nc(NN=Cc3cc(Cl)ccc3O)[nH]2)cc1 | 100 | 10 | 55
CNC(=O)NC1CCN(Cc2c(-c3cccs3)nc3ccccc3c2C(=O)N[C@@H](C)C2CCCCC2)CC1 | 99 | 97 | 5
O=C(NCCNc1ccnc(Nc2ccc(F)cc2)n1)Nc1ccc2c(c1)OCO2 | 97 | 3 | 15
CC1(C)N=C(N)N=C(N)N1OCc1cc(Cl)c(CON2C(N)=NC(N)=NC2(C)C)cc1Cl | 94 | 77 | 21
COc1ccccc1CNC(=O)C(=O)Nc1c(-c2ccccc2)[nH]c2ccccc12 | 99 | 91 | 0
CC(C)CSc1cc(C(=O)Nc2cc(Cl)ccc2O)ccn1 | 100 | 34 | 36
COc1cccc(C(=O)NCCc2cccc(Cl)c2)c1Oc1ccccc1 | 97 | 90 | 28
CCNc1cc(C(=O)N[C@@H](Cc2ccccc2)[C@H](O)CNC(C)C)cc(N2CC(c3ccccc3)CCS2(=O)=O)c1 (stereo partly specified) | 98 | 99 | 0
CN1CCN(Cc2ccc(-c3ccc4ncnc(Nc5ccc(OCc6ccccc6)cc5)c4c3)o2)CC1 | 97 | 90 | 9
CC(=O)c1ccc(S(=O)(=O)N2CCC(C(=O)Nc3ccccc3N3CCCC3)CC2)cc1 | 95 | 99 | 0
O=C(O)C(F)(F)F.OCC1CCCCN1Cc1cccc(-c2cccc(-c3nc4ccccc4[nH]3)c2)c1 (stereo unspecified) | 95 | 4 | 24
COc1ccc(N2CCN(CCCCNCc3ccc(NC(=O)c4cc(Cl)cc(Cl)c4)cc3)CC2)c(OC)c1 | 100 | 99 | 39
CCC(=O)c1cc(C(=O)NCCc2cccc(OC)c2)ccc1OC | 83 | 12 | 0
COCc1nc(-c2ccccc2)nc(N2CCN(C(=O)NC(C)C)CC2)c1Cc1ccccc1F | 96 | 94 | 35
Cn1nc(-c2ccc(NC(=O)Nc3cc(C(F)(F)F)ccc3F)cc2)c2cnc(NCCc3c[nH]cn3)nc21.O=C(O)C(F)(F)F | 99 | 56 | 15
CC(C)Cn1c(Sc2ccc(C#N)c([N+](=O)[O-])c2)nnc1-c1ccc(N(C)C)cc1 | 98 | 98 | 4
COc1ccc(C=NN=c2c3ccccc3[nH]c3ccccc23)c2ccccc12 | 82 | 23 | 9
